In the library only some 19% were active in any assay of this set; here they are far more common.
Giardia killer – Giardia lamblia killing. Giardia lamblia trophozoite viability. activity change, % at 7.66 µM, hits read low. actives 0.15% (n = 340,000). AID 540267; in the data active = activity change below about -80%; inconclusive = between about -30% and that limit;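 also: parasites exposed to compound for two days anaerobically before the ATP read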
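Giardia trophozoites, 100 cells per well, were exposed to compounds for 48 hrs at 37 deg C under anaerobic conditions; viability was then read as ATP content by bioluminescence after 15-30 min at room temperature.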
ELG1 DNA repair – blocks ELG1-dependent DNA repair in HEK293T cells. Potency, µM (doses to about 46.1 µM), for the others: at the highest dose activity change, negative = inhibition, hits mostly inhibitors. actives 2.3% (n = 330,000). HEK293T ELG1-luciferase reporter, luminescence, 16 h; DNA damage induced by 5-fluorouridine; also: potency is read from the fitted curve at half-maximal effect; nearly all actives have a fitted effect of over 55% in size
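Quantitative HTS, concentration-response format. 2,000 cells/well co-treated with 5-fluorouridine and compound, 16 hr in 5% CO2 at 37 °C; ONE-Glo luminescence read after 30 min.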
TDP1 block – blocks human tyrosyl-DNA phosphodiesterase 1 | Potency, µM (series often up to 130 µM), for inactives: at the highest dose activity change, negative = inhibition, actives largely listed as inhibitors | Q9NUW8 | actives 0.28% (n = 350,000) | recombinant TDP1, AlphaScreen DNA substrate cleavage | AID 485290; also: potency is read from the fitted curve at half-maximal effect; nearly all actives have a fitted effect of over 40% in size
Target sequence (Q9NUW8 whole entry, looked up): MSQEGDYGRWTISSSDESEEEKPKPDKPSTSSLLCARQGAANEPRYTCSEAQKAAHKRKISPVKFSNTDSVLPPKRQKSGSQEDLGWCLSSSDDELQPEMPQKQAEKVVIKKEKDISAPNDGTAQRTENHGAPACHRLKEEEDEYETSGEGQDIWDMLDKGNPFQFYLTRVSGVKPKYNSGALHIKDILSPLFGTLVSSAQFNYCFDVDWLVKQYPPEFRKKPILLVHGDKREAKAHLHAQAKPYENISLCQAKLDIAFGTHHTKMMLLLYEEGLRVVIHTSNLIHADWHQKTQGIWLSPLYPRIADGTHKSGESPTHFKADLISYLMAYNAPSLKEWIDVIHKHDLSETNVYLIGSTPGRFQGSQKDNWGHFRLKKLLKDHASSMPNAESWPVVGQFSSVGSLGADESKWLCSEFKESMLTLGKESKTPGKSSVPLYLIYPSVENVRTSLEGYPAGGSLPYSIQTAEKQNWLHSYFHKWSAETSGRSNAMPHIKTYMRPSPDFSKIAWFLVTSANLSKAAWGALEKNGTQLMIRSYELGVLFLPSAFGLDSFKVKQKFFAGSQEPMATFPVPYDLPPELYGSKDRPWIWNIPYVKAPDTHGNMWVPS
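Recombinant E. coli-expressed Tdp1 (1 nM) preincubated with compound 15 min at RT, then 5'-biotin/3'-phosphotyrosine-FITC DNA substrate (15 nM) added for 5 min. AlphaScreen beads (10 ug/ml) added, 10 min RT; tyrosine-FITC cleavage read as signal loss.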
DT40 TDP1 CPT – growth inhibition of DT40 Tdp1-/-;hTDP1 cells with camptothecin (screen for TDP1 inhibitors). chicken DT40 Tdp1-/-;hTDP1 cells + 20 nM CPT, ATP luminescence, 48 h. Potency, µM (doses to about 46.2 µM), without a hit: top-dose activity change, negative = growth inhibition, usual class: inhibitors. actives 12% (n = 420,000); also: potency is read from the fitted curve at half-maximal effect; nearly all actives have a fitted effect of over 55% in size
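Chicken DT40 Tdp1-/- cells stably complemented with human TDP1 were seeded at 400 cells/well in medium containing 20 nM camptothecin, exposed to pin-transferred compounds, and grown at 37 °C for at least 48 hr. Viability was read as ATP luminescence.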
DT40 TDP1 no CPT – qHTS for Inhibitors of human tyrosyl-DNA phosphodiesterase 1 (TDP1): qHTS in cells in absence of CPT | DT40 Tdp1-/- hTDP1 cells, no CPT, ATP luminescence, 48 h | actives 15% (n = 420,000) | Potency, µM (highest dose often 46.2 µM), inactives show top-dose activity change, negative = growth inhibition, usual class: inhibitors; also: potency is read from the fitted curve at half-maximal effect; nearly all actives have a fitted effect of over 55% in size
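Cells were dispensed at 400 per well, compounds added by pin tool, plates incubated ≥48 hr at 37 °C, then CellTiter-Glo added for 30 min at room temperature before luminescence reading. Line: DT40 Tdp1-/- complemented with hTDP1; camptothecin omitted.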
IL-1B inflam inh – inflammasome signaling inhibition, IL-1 beta readout; THP-1 LPS/ATP IL-1B secretion, AlphaLISA, 16 h; hits give low values; activity change, % at 57.5 µM; actives 4.7% (n = 360,000); AID 743279; in the data active = activity change below about -50%; inconclusive = mostly about -30% to -49%
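THP-1 cells pretreated 1 hr with compounds (up to 57.5 uM final), then stimulated with LPS (250 ng/mL final) plus ATP (1.25 mM final); secreted IL-1B measured by AlphaLISA after 16 hr, decreased signal indicating inhibition.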
Starred values were filed as active, the others as inactive; i = inactive; ? = inconclusive; / = no result shown; ! = repeats disagree; [ ] = another dose, or the depositor's remark. Unless noted, calls follow the shape of the dose curve; as a rule, active = well fitted curve in the direction sought with a large enough effect; inconclusive = small, poorly fitted or top-dose-only effect, or another doubt; inactive = no such curve, though single readings can be large; an effect the other way counts as inactive or inconclusive. % is scaled to controls: 0 for no effect and ±100 for the full control effect.

SMILES	Giardia killer	ELG1 DNA repair	TDP1 block	DT40 TDP1 CPT	DT40 TDP1 no CPT	IL-1B inflam inh
COc1ccccc1-c1nn2c(-c3ccco3)nnc2s1	1	?	/	?	18µM*	-27
COc1ccc(-n2cc(CNCC3CCOCC3)c(-c3cccc(F)c3)n2)cc1	8	4%	6%	?	16µM*	-56*
COc1cc(/C=C(\C#N)c2nc3ccccc3[nH]2)ccc1OCc1cccc(C(F)(F)F)c1	/	/	3%	12µM*	9.2µM*	/
O=C(NCCc1ccccc1)c1cnc(Cl)c(Cl)c1	-16	?	/	10%	?	-87*
O=C(N/N=C/c1cc2ccccc2[nH]1)c1ccccc1Cl	-1	-1%	/	0%	-29%	15
CCOc1ccc(C(O)(c2ccccc2OC)C(CN2CCCC2)c2ccccc2)cc1 (centres undefined)	11	-13%	5%	12µM*	8.2µM*	?
CCOc1ccc(CNC(=O)CCCn2nc(CC)n3c(cc4occc43)c2=O)cc1	-12	?	1%	?	?	-11
COc1cccc(-c2ncc3ccccc3c2COC(=O)N2CCOCC2)c1	-14	?	1%	?	?	-21
COCCCN1C(=O)C(CC(=O)NC2CCCCC2)CC(C(=O)N2CCCCCC2)=C1C (centres undefined)	/	/	/	18%	13%	/
CCCCN(C(=O)c1ccccc1Br)C(c1ccc(OC)cc1)c1nc2ccccc2[nH]1 (centres undefined)	/	/	/	16µM*	?	-3
Cc1cccc(-c2nnc3sc(-c4ccccc4C)nn23)c1	-6	?	6%	?	15µM*	-4
Cc1ccccc1OCC(=O)N(Cc1nc(-c2ccccc2)no1)C(C)C	-3	-13%	7%	?	?	?
COc1cccc(Nc2nc3cc(Cl)c(Cl)cc3nc2-n2nc(C)cc2C)c1	/	/	2%	-15%	-1%	/
Cc1cn(-c2ccccc2)c(C)c1/C=N\Nc1nc(N2CCOCC2)nc(N2CCOCC2)n1	-18	8.2µM*	-1%	?	?	-18
CN(C)c1ccc(NC(=O)Nc2ccc3c(c2)nnn3C)cc1	5	?	/	3%	-3%	-1
C#CCN1C(=O)S/C(=C\c2ccc(-c3ccc(Cl)c(C(=O)O)c3)o2)C1=O	6	?	/	-29%	-29%	-3
CCOC(=O)N1CCC(n2c(SCC(=O)Nc3ccccc3OC)nc3ccccc3c2=O)CC1	4	?	9%	?	?	-1
Cc1cccc(NC(=O)CC2C(=O)OCCN2Cc2ccccc2)c1 (centres undefined)	/	/	3%	-24%	-26%	/
CCc1ccc(S(=O)(=O)NCc2csc(-c3ccccc3)n2)s1	-6	-21%	2%	?	?	14
CCOc1ccc(S(=O)(=O)N2CCC(N3CCN(Cc4ccc(F)cc4)C(=O)C3=O)CC2)cc1	/	/	-3%	?	?	/
CC(C)C[C@@H](CO)N1CCN(Cc2cccnc2)CCC1=O	39	?	/	?	11%	19
CCOC(=O)c1c(NC(=O)CN2CCN(C(=O)c3ccco3)CC2)sc2c1CCCC2	32	21µM*	7%	-13%	-1%	82
COc1ccccc1N(C)S(=O)(=O)c1ccc(C(=O)Nc2cc(F)ccc2C)cc1	2	18µM*	-2%	?	?	?
CCCN1C2CCCC1CC(NC(=S)Nc1ccc(OC)cc1)C2 (centres undefined)	5	-9%	2%	?	29µM*	-16
O=c1cc(CSc2ccccc2)[nH]c2ccc(F)cc12	/	/	0%	12µM*	16µM*	/
SMILES	Giardia killer	ELG1 DNA repair	TDP1 block	DT40 TDP1 CPT	DT40 TDP1 no CPT	IL-1B inflam inh
COc1ccc(S(=O)(=O)N(Cc2nc(-c3ccc(C)cc3)no2)C2CCCCC2)cc1	/	/	2%	8.2µM*	7.3µM*	/
CC1(CCc2ccc3c(c2)OCO3)NC(=O)c2ccccc2N1 (centres undefined)	-8	-8%	2%	23µM*	?	-14
COC(=O)[C@@]12C[C@@H](CC(=O)NCC34CC5CC(CC(C5)C3)C4)C(=O)N(Cc3ccccc3)C1=CCC(C)(C)C2	/	/	/	?	21µM*	-29
Cc1ccc(S(=O)(=O)CCC(=O)Nc2nc(-c3ccncc3)cs2)cc1	24	-10%	3%	23µM*	18µM*	?
Cc1c(C(=O)NCc2ccc(F)cc2)sc2nc3n(c(=O)c12)CCC3	/	/	-6%	-12%	-17%	/
CCOC(=O)c1sc(NC(=O)c2ccc(=O)[nH]c2)nc1C	3	2%	7%	-6%	-12%	7
CCOc1ccc(NC(=O)COC(=O)C2CC2C)cc1 (centres undefined)	-8	?	0%	?	18µM*	9
COc1ccc(N2CCN(S(=O)(=O)c3ccc4c(c3)NC(=O)CC(=O)N4)CC2)cc1	-13	6%	6%	-29%	3%	33
O=C(/C=C/c1cccs1)N1CCC2(CC1)Oc1ccc(Cl)cc1C(=O)C21CC(c2ccc(Cl)cc2)=NO1 (centres undefined)	-15	/	/	2%	-6%	-17
COc1ccc(N(CC(=O)Nc2cc(OC)ccc2OC)S(=O)(=O)c2c(C)nn(C)c2C)cc1	1	-7%	2%	21µM*	?	?
Cc1ccc(C(=O)Nc2ccnc(-c3cccnc3)n2)cc1	20	?	0%	?	?	15
Cc1cccc(Cn2cnc3c(oc4ccccc43)c2=O)c1	/	/	4%	?	-30%	/
O=C1CC(Sc2ncccn2)C(=O)N1c1ccccc1 (centres undefined)	-9	17%	-2%	14µM*	?	-3
Cc1ccccc1CSc1nc2c(sc3ccccc32)c(=O)n1CCCOC(C)C	/	/	5%	?	?	/
COCC(=O)c1[nH]c2ccccc2c1C	-6	5%	4%	26µM*	?	17
CCOc1ccc(CNC(=O)c2oc3c(c2C)-c2nn(Cc4cccc(Cl)c4)cc2CC3)cc1	/	/	1%	18µM*	16µM*	/
S=C(NCC1CCCO1)Nc1ccc(Cl)c(Cl)c1 (centres undefined)	-15	7%	8%	?	23µM*	-11
COc1ccc(C(=O)Nc2cccc3cccnc23)cc1OC	4	?	2%	?	?	-25
Nc1ncnc2c(C3OC(CO)C(O)C3O)scc12 (centres undefined)	68	/	/	0.012µM*	0.016µM*	-116*

Compound activity (PubChem BioAssay)
